From PubChem BioAssay
KB-V1 MDR tox – kills drug-selected multidrug resistant KB-V1 cells; KB-V1 MDR cells viability, CellTiter-Glo, 72 h; Potency, µM (doses to about 46.1 µM), actives largely listed as cytotoxic; actives 3.4% (n = 400,000); AID 1347076; also: nearly all actives have a fitted effect of over 60% in size
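Cytotoxicity via CellTiter-Glo luminescence after 72 h compound exposure at 37 degrees C. Cells: drug-selected KB-V1 line, DMEM phenol-red free plus 10% FBS. Compounds tested at multiple concentrations; normalized data fitted to concentration-effect curves.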
HT1080-NT tox – kills 2HG-producing HT-1080-NT fibrosarcoma cells | HT-1080-NT fibrosarcoma viability, CellTiter-Glo ATP luminescence, 48 h | Potency, µM (top dose mostly 46.1 µM), usual class: cytotoxic | actives 1.6% (n = 360,000) | AID 686970;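 also: NT is the 2HG producing partner of a matched IDH1 knockdown line; nearly all actives have a fitted effect of over 55% in size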
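Luminescent CellTiter-Glo readout after 48 hours of compound exposure at 37 degrees C defined viability of HT-1080-NT cells. Activity was normalized to DMSO wells and cell-free media wells; concentration-response curves were fitted and assigned curve classes.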
KB-3-1 cytotox – KB-3-1 parental cell cytotoxicity; KB-3-1 viability, CellTiter-Glo ATP luminescence, 72 h; Potency, µM (highest dose often 46.1 µM), most hits filed as cytotoxic; actives 1.4% (n = 400,000); AID 1347075; also: nearly all actives have a fitted effect of over 60% in size
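Multi-concentration cytotoxicity screen in KB-3-1 cells grown in DMEM lacking phenol red with 10% FBS. After 72 h at 37 °C with compound, ATP-dependent luminescence was recorded.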
MCF10A rereplic – induces DNA re-replication in MCF 10a normal breast cells; MCF 10A DNA re-replication, Hoechst nuclear intensity, 48 h; Potency, µM (titrated, usually from 46.1 µM), usual class: activators; actives 2.9% (n = 350,000); also: nearly all actives have a fitted effect of over 50% in size
SW480 rerep – DNA re-replication induction in SW480 cells; Potency, µM (series often up to 46.1 µM), actives largely listed as activators; actives 1.8% (n = 340,000); SW480 DNA re-replication, Hoechst DNA content imaging, 48 h; also: nearly all actives have a fitted effect of over 55% in size
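Image-based read-out: total Hoechst fluorescence of nuclei (405 nm excitation, 500-530 nm emission), with hits raising the fraction of high-intensity nuclei. SW480 colon cells incubated 48 hr with compounds at 37 C.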
HT1080 IDH1KD tx – HT-1080 IDH1 knockdown cell toxicity (counter line). HT-1080 IDH1 knockdown viability, ATP luminescence, 48 h. Potency, µM (highest dose often 46.1 µM), most hits filed as cytotoxic. actives 2% (n = 360,000)
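IDH1KD HT-1080 cells, 750/well, RPMI + 5% FBS; compound pinned after 2 h settling; 48 h, 37 °C; CellTiter-Glo luminescence; % activity normalised to DMSO and no-cell wells; curves fitted, classed by r2 and efficacy.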
Each line names hits and unclear results; the compound was inactive in the other large screens; ! = not confirmed by another sample. A selection: hits, their analogues and other compounds. The true share with any hit is near 7.9%. Calls follow the shape of the dose curve; as a rule, active = well fitted curve in the direction sought with a large enough effect; inconclusive = small, poorly fitted or top-dose-only effect, or another doubt; inactive = no such curve, though single readings can be large; an effect the other way counts as inactive or inconclusive.

C=CCn1c(O)c(C(C)=NCc2cc(OC)cc(OC)c2)c(=O)[nH]c1=O	KB-V1 MDR tox 3.26µM, HT1080-NT tox 3.66µM, KB-3-1 cytotox 5.17µM, MCF10A rereplic inconclusive, HT1080 IDH1KD tx 5.8µM
CC12NC(Cc3ccccc31)c1ccccc12 (stereo unspecified)	none (no result: KB-V1 MDR tox, HT1080-NT tox, KB-3-1 cytotox, HT1080 IDH1KD tx)
Cc1nn(Cc2ccccc2Cl)c(Cl)c1C(=O)OCC(=O)NC(=O)NC1CCCCC1	KB-V1 MDR tox 16µM, MCF10A rereplic inconclusive
Cc1nn(Cc2ccccc2)c(Cl)c1C(=O)OC(C)C(=O)Nc1ccc(F)cc1Cl (stereo unspecified)	KB-V1 MDR tox 3.3µM, MCF10A rereplic 21µM
O=C1NC2C(=CC(O)C(O)C2O)c2cc3c(c(O)c21)OCO3 (stereo unspecified)	KB-V1 MDR tox inconclusive, HT1080-NT tox 0.73µM, KB-3-1 cytotox 0.1µM, MCF10A rereplic inconclusive, SW480 rerep inconclusive, HT1080 IDH1KD tx 0.15µM
Clc1ccc([C@H](Cn2ccnc2)OCc2csc3c(Cl)cccc23)c(Cl)c1	none (no result: KB-V1 MDR tox, HT1080-NT tox, KB-3-1 cytotox, HT1080 IDH1KD tx)
COc1cc(CC2C(=O)N(C)C(=O)N(C)C2=O)ccc1OCc1ccccc1	KB-V1 MDR tox inconclusive, MCF10A rereplic 5.2µM, SW480 rerep inconclusive
Cc1cnc(C)c(Nc2nc(C(N)Cc3ccc(C(F)(F)F)cc3)cs2)n1 (stereo unspecified)	HT1080-NT tox inconclusive, KB-3-1 cytotox inconclusive, HT1080 IDH1KD tx 16.4µM (no result: MCF10A rereplic, SW480 rerep)
CCCCn1c(=O)c(C(=O)NCCc2ccccc2)c(O)c2ccccc21	MCF10A rereplic 18.4µM
COc1cccc(C(C)(O)c2nc(-c3cccc(F)c3)cs2)c1 (stereo unspecified)	HT1080-NT tox inconclusive (no result: MCF10A rereplic, SW480 rerep)
CCCNc1oc(-c2cccc3ccccc23)nc1C#N	MCF10A rereplic inconclusive
CC(=O)[C@H]1CC[C@H]2[C@@H]3CC[C@H]4C[C@](C)(O)CC[C@]4(C)[C@H]3CC[C@]12C	none (no result: KB-V1 MDR tox, HT1080-NT tox, KB-3-1 cytotox, HT1080 IDH1KD tx)
CCOC(=O)c1c(N)n(CCN2CCCCC2)c2nc3ccccc3nc12	MCF10A rereplic inconclusive
CN1C[C@H](C(=O)N[C@]2(C)O[C@@]3(O)[C@@H]4CCCN4C(=O)[C@H](Cc4ccccc4)N3C2=O)CC2c3cccc4[nH]cc(c34)C[C@H]21 (stereo partly specified)	HT1080-NT tox inconclusive, MCF10A rereplic inconclusive, SW480 rerep 0.355µM!, HT1080 IDH1KD tx inconclusive
CCCCn1c(NS(=O)(=O)c2ccccc2)c(C(=O)OCC)c2nc3ccccc3nc21	KB-V1 MDR tox inconclusive, HT1080-NT tox inconclusive, MCF10A rereplic 6.51µM, SW480 rerep 16.4µM
Nc1ccccc1C(=O)OCC(=O)N1CCc2ccccc21	none
COc1cc(C2c3cc4c(cc3CC3COC(=O)C32)OCO4)cc(OC)c1O (stereo unspecified)	KB-V1 MDR tox inconclusive, HT1080-NT tox inconclusive, MCF10A rereplic inconclusive, SW480 rerep 0.164µM, HT1080 IDH1KD tx inconclusive
CCC(C)C(=O)N[C@@H](c1ccccc1)[C@@H](O)C(=O)O[C@H]1C[C@@]2(O)[C@@H](OC(=O)c3ccccc3)C3[C@](C)(C(=O)[C@H](OC(C)=O)C(=C1C)C2(C)C)[C@@H](O)C[C@H]1OC[C@@]31OC(C)=O (stereo partly specified)	HT1080-NT tox 0.184µM, KB-3-1 cytotox 0.0065µM, SW480 rerep 1.64µM, HT1080 IDH1KD tx inconclusive
COC(=O)C1=C(c2ccc(F)cc2OCc2ccccc2)C[C@@H]2CC[C@H]1N2C(=O)NCc1ccc(C(F)(F)F)cc1	MCF10A rereplic 14.6µM
Cc1ccc2c(c1Cl)NC(C(=O)O)C1CC(Sc3ccccc3[N+](=O)[O-])C(Cl)C21 (stereo unspecified)	none
CCCCOCCCn1c(N)c(C(=O)OC(C)COC)c2nc3ccccc3nc21 (stereo unspecified)	none
O=c1[nH]c(=O)n(Cc2ccc(F)cc2)c(O)c1/C=N/Nc1ccccc1	HT1080-NT tox 2.3µM, HT1080 IDH1KD tx 2.3µM
O=C(CCC1CCCN(Cc2cccc3c2OCO3)C1)NCc1ccc(F)c(F)c1 (stereo unspecified)	none
COc1ccc(NC(=O)CN(C)S(=O)(=O)c2ccc3[nH]c(=O)oc3c2)cc1	SW480 rerep inconclusive
CN1CCC[C@@H]1c1cccnc1	none (no result: KB-V1 MDR tox, HT1080-NT tox, KB-3-1 cytotox, HT1080 IDH1KD tx)
CCOP(=O)(OCC)c1nc(-c2cccc3ccccc23)oc1NCc1ccccc1	KB-V1 MDR tox 9.2µM, MCF10A rereplic inconclusive, SW480 rerep inconclusive
CC(=O)Nc1cnc(-c2ccccc2O)cn1	HT1080-NT tox inconclusive (no result: MCF10A rereplic, SW480 rerep)
